For 18 molecules, inhibition, activity and activation results are on record in PubChem BioAssay.

Experiment [1] is described as follows: lowers stimulated NF-kB luciferase signal in Jurkat – cell-based, luminescence, single concentration, T-cell NF-kB inhibitor project, confirmation (AID 435020;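 active = inhibition reaching about 45% at 4 µM in either replicate, limit read from the data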;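 note: plate controls were PMA/ionomycin stimulated DMSO wells for no effect and unstimulated DMSO wells for full effect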). The conditions noted are these: PMA/ionomycin-induced, 16 h, at 4 µM, stronger effect = higher value.
The target of experiment [2] is Tumor necrosis factor receptor superfamily member 10B (Homo sapiens) (UniProt O14763). Put plainly: viability loss of caspase-8 NB7 cells with TRAIL – with/without TRAIL, luminescence panel, confirmation (AID 651596; in the data active = activity above about 50%). The following applies: NB7 neuroblastoma + caspase-8, TRAIL sensitization, NB7 Caspase-8, with TRAIL, mean of runs, at 10 µM, stronger effect = higher value.
Tumor necrosis factor receptor superfamily member 10B (Homo sapiens), sequence (O14763 whole entry, looked up): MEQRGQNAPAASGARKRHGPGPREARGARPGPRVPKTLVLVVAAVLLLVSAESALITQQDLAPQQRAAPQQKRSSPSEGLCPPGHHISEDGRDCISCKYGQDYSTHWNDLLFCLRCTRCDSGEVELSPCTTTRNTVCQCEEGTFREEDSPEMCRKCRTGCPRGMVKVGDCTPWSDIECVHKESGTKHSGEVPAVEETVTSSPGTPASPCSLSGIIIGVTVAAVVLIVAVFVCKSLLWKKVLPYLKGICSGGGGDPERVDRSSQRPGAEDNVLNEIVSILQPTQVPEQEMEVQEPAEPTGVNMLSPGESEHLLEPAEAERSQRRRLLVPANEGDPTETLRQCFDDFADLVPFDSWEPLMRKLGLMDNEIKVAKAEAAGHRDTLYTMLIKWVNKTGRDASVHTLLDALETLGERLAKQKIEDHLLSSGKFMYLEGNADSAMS
Experiment in experiment [3]: as above
The conditions noted are these: NB7 neuroblastoma + caspase-8, without TRAIL, NB7 Caspase-8, without TRAIL, mean of runs, at 10 µM.

Experiment [4] is described as follows: PERK-eIF2a-CHOP pathway stimulators, retested – cell-based, CHO-CHOP luciferase reporter, single concentration, confirmation (AID 463112).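 Note: 0% = DMSO wells and 100% = tunicamycin 10 µg/mL wells.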 The following applies: CHO-CHOP cells, CHOP-luciferase reporter luminescence; at 10 µM; stronger effect = higher value; percent of tunicamycin response, DMSO as zero.
Experiment [5] can be described thus: Brca1-Bard1 BiLC signal decrease – luminescence, single concentration, counter-screen for Mdm2/MdmX interaction inhibitor project, confirmation (AID 504668; call rule not given here). The following applies: Brca1/Bard1 bimolecular luciferase complementation counterscreen, at 8 µM, stronger effect = higher value.
Experiment [6] is described as follows: NF-kB reporter suppression in CF airway cells – cell-based, GFP fluorescence, single concentration, confirmation (AID 602472; in the data active = inhibition above about 40%;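 note: stimulus PAF is a Pseudomonas aeruginosa filtrate and not platelet activating factor; plate controls were DMSO wells with stimulus for no effect and unstimulated DMSO wells for full effect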). The following applies: KKLEB CF airway cells, PAF-induced NF-kB-GFP fluorescence, overnight; at 5 µM; stronger effect = higher value.
Experiment [7] can be described thus: NFkB reporter suppression in cystic fibrosis bronchial cells – cell-based, uHTS hits, panel, cytotoxicity readout, dose response (AID 624344). The conditions noted are these: CF bronchial epithelial cells, PAF-induced NFkB reporter inhibition, with PAF, run 1; at 79 µM (top of the series) unless noted.
Experiment in experiment [8]: as above
The following applies: CF bronchial epithelial cells, PAF-induced NFkB reporter inhibition, with PAF, run 2; at 79 µM (top of the series) unless noted.

Experiment [9] has as its target Sentrin-specific protease 8 (Homo sapiens) (UniProt Q96LD8). Put plainly: human SENP8 peptidase blockers, hit retest – biochemical, luminescence, single concentration, confirmation (AID 488912;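 active = mean inhibition across replicates above about 50%, limit read from the data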). The conditions noted are these: Recombinant SENP8, Z-RLRGG-aminoluciferin luminescence, 60 min; at 12.5 µM; stronger effect = higher value.
For experiment [10], the target named is Sentrin-specific protease 6 (Homo sapiens) (UniProt Q9GZR1). Put plainly: inhibition of human SENP6 catalytic domain – biochemical, luminescence, single concentration, confirmation (AID 488915;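 active = mean inhibition above about 50% in the one-dose retest, limit read from the data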). The conditions noted are these: recombinant SENP6, Z-RLRGG-aminoluciferin luminescence; at 12.5 µM; stronger effect = higher value.
Sentrin-specific protease 6 (Homo sapiens), sequence (Q9GZR1 628-1112 limits assumed): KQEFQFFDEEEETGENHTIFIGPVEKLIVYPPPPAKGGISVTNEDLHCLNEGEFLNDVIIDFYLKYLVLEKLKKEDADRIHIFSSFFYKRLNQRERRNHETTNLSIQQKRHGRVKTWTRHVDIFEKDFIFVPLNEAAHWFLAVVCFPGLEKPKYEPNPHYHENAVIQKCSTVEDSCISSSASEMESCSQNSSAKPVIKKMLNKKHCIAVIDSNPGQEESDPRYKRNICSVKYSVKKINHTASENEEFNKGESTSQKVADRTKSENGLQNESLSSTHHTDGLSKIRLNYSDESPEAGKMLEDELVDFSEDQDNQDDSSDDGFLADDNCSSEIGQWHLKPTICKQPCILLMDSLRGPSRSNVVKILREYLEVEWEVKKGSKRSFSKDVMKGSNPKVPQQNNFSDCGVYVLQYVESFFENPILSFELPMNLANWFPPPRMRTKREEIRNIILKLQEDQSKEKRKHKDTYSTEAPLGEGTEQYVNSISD
Experiment [11] concerns the target Sentrin-specific protease 7 (Homo sapiens) (UniProt Q9BQF6). Put plainly: human SENP7 peptidase blockers, hit retest – biochemical, luminescence, single concentration, confirmation (AID 488917;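 active = mean inhibition above about 50% in the one-dose retest, limit read from the data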). The conditions noted are these: recombinant SENP7, Z-RLRGG-aminoluciferin luminescence, 40 min; at 12.5 µM; stronger effect = higher value.
Experiment [12] deals with Caspase-3 (Homo sapiens) (UniProt P42574). Put plainly: human caspase-3 activity blockade, out-of-family – biochemical, single concentration, selectivity assay for SENP inhibitor project, confirmation (AID 488918;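 active = mean inhibition above about 50%, limit read from the data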;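 note: plate controls were enzyme with DMSO for no effect and wells without caspase-3 for full effect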). The following applies: purified caspase-3, Z-DEVD-aminoluciferin luminescence, 60 min; at 12.5 µM; stronger effect = higher value.
Caspase-3 (Homo sapiens), sequence (P42574 28-227 limits assumed): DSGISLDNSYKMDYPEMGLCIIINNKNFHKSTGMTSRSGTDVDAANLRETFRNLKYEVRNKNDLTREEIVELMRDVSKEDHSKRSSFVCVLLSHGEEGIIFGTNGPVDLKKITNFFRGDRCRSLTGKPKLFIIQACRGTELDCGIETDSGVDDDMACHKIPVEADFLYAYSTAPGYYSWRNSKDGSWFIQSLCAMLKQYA
A short description of experiment [13]: Ultra-Glo luciferase signal interference – biochemical, single concentration, SENP8 reaction pre-completed, artefact control for SENP inhibitor project, confirmation (AID 488919;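 active = mean inhibition above about 50% when retested at one dose, limit read from the data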;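 note: plate controls were DMSO wells with completed reaction for no effect and substrate without enzyme for full effect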). The conditions noted are these: Pre-incubated SENP8/Z-RLRGG-aminoluciferin, luciferase luminescence interference; at 12.5 µM; stronger effect = higher value.
The target in experiment [14] is Protein Mdm4 (Homo sapiens) + E3 ubiquitin-protein ligase Mdm2 (Homo sapiens) (UniProt O15151+Q00987). Description: human Mdm2/MdmX binding disruption – cell-based, luminescence, single concentration, set 2, confirmation (AID 504601;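 active = mean inhibition of the luminescence signal across two replicates at or above 26 percent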). The conditions noted are these: SaOS-2 split-luciferase Mdm2/MdmX complementation, at 8 µM, stronger effect = higher value.
Protein Mdm4 (Homo sapiens) + E3 ubiquitin-protein ligase Mdm2 (Homo sapiens), sequence (O15151 whole entry, looked up): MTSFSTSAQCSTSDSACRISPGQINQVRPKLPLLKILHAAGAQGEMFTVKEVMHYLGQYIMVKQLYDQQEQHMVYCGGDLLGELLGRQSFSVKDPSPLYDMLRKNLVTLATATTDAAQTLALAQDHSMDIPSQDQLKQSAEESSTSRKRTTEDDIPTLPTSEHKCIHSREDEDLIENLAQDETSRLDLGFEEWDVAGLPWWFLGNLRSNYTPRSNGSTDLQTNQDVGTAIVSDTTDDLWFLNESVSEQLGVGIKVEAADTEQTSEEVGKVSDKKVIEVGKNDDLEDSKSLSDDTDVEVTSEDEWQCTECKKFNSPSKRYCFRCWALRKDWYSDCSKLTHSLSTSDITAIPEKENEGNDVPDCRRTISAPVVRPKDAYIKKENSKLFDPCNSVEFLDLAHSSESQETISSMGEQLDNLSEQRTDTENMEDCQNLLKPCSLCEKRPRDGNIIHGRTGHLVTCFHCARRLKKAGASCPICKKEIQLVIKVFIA
Protein Mdm4 (Homo sapiens) + E3 ubiquitin-protein ligase Mdm2 (Homo sapiens), sequence (Q00987 whole entry, looked up): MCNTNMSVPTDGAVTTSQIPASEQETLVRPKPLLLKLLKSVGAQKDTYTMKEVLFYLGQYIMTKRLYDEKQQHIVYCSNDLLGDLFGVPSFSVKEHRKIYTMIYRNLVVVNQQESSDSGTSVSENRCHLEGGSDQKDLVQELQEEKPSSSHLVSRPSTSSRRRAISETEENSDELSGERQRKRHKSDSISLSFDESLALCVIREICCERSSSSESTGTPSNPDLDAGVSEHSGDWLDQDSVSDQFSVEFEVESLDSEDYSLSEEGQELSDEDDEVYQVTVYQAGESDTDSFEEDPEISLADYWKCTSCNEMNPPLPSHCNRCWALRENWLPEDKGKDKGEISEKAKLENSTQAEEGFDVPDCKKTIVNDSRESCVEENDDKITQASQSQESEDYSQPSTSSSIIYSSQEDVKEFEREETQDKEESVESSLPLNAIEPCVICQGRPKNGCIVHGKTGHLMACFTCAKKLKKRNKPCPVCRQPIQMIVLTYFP
Experiment [15] in a line: inhibition of PEG-3 promoter luciferase signal – cell-based, HeLa, luciferase reporter, single concentration, confirmation (AID 602417;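 active = at 20 µM dose, 40% or more inhibition averaged across four replicates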). The conditions noted are these: HeLa PEG-Prom luciferase reporter, luminescence, overnight; at 20 µM; stronger effect = higher value. Background: A reporter such as luciferase makes a cellular process visible.
A short description of experiment [16]: HIF-2a driven luciferase blockers, single dose – luminescence, 786-0 RCC cells, confirmation (AID 651580;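 active = mean inhibition across four replicates of at least 40 percent at the single tested concentration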). The conditions noted are these: HIF-2a luciferase reporter luminescence, overnight, at 18.8 µM, stronger effect = higher value.
Experiment [17] in a line: HIF-1a luciferase reporter signal reduction – MiaPaCa-2 cells, single concentration, counter-screen for HIF-2a inhibitor project, confirmation (AID 651589;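 active = mean inhibition of the reporter signal across four replicates at the single tested dose of 50% or more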). The following applies: MiaPaCa-2 HIF-1a luciferase reporter, desferoxamine, overnight; at 18.8 µM; stronger effect = higher value.
The target of experiment [18] is PEG-3 (UniProt Q6IN02). Put plainly: inhibition of PEG-3 promoter-driven reporter – cell-based, HeLa, luciferase, CREF/GAPDH counter-screen panel, dose response (AID 624167). The conditions noted are these: CREF/GAPDH counter-screens; HeLa PEG-Prom luciferase reporter, overnight, run 1, dose range 1, at 100 µM (top of the series) unless noted. (A counterscreen serves to expose hits that act by an unwanted route or on another target.)
PEG-3, sequence (Q6IN02 whole entry, looked up): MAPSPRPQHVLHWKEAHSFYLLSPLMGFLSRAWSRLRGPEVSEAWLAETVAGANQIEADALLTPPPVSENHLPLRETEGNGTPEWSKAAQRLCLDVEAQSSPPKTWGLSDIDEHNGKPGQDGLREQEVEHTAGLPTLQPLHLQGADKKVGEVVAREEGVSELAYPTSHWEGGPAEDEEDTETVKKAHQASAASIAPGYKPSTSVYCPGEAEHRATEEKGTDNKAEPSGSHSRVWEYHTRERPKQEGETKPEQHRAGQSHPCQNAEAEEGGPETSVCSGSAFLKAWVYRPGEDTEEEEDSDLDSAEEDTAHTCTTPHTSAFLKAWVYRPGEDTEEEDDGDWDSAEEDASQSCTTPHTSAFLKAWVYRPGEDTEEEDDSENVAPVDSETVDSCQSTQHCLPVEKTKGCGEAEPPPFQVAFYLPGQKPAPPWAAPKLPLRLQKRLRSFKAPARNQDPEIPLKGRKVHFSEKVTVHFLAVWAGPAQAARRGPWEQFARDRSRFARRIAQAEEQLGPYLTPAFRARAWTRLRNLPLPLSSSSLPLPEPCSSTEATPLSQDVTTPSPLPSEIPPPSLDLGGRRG

For experiment [19], the target named is PEG-3 (UniProt Q6IN02). The experiment is described as above. The conditions noted are these: CREF/GAPDH counter-screens; HeLa PEG-Prom luciferase reporter, overnight, run 2, dose range 1, at 100 µM (top of the series) unless noted.
Experiment [20] concerns Rat fibroblasts (CREF). The description is as above. The conditions noted are these: CREF/GAPDH counter-screens; run 1, dose range 1, at 100 µM (top of the series).
The test system of experiment [21] is Rat fibroblasts (CREF). Described as above. The conditions noted are these: CREF/GAPDH counter-screens; run 2, dose range 1, at 100 µM (top of the series).

Structures are written as SMILES. This is one part of the list. The source made the active and inactive calls. Cut-off read from the data, not from the text of the source, unless noted: active = activation above about 33%; inactive = the rest.

Sentrin-specific protease 8 (Homo sapiens), sequence (Q96LD8 whole entry, looked up, the tested form may be a part): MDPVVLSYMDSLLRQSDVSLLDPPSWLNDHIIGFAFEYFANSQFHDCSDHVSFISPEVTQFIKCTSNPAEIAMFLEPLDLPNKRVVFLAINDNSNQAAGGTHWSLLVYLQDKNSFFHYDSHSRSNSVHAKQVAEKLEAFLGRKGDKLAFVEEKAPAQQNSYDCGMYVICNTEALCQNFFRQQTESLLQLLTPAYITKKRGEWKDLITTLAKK
Sentrin-specific protease 7 (Homo sapiens), sequence (Q9BQF6 706-1050 limits assumed): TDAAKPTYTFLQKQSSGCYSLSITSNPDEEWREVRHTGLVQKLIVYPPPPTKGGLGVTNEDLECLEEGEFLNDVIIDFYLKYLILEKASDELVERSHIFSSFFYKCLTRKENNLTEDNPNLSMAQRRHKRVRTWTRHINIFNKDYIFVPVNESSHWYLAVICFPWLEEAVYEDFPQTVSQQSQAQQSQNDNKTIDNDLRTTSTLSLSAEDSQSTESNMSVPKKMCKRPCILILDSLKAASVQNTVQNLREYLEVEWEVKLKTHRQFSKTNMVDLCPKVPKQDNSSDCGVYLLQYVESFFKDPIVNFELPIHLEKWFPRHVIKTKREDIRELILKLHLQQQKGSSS

Regarding `NC(=O)c1c(NC(=O)c2ccccc2)sc2c1CCCC2`, the inhibition (in general, the drop in the measured response relative to a control, in per cent) in [1] is -110% (inactive). Further, the activity is 51.6% in experiment [2] and 58% in [3].

On to `OCCNc1nc(Nc2ccc(Cl)c(Cl)c2)nc2ccccc12`, for which the activation in [4] was 41% (active). Moreover, the inhibition in experiment [5] was 24.3% (active); in experiment [6], 81.5% (active); in experiment [7], 110%; in [8], 105%.

For `CCOc1ccc2nc(Cl)c(C3CC(c4ccccc4)=NN3C(=O)c3cccs3)cc2c1` (stereo not drawn), the activation in experiment [4] is -1.15% (inactive).

Turning to `COc1ccc(-c2cc(C(F)(F)F)nc(S(C)(=O)=O)n2)cc1OC`, in experiment [4], the activation is 210% (active). Besides, the inhibition in [5] is 24.3% (active).

As for `Cc1cccc(C)c1NC(=O)C(Cl)C(=O)c1ccccc1` (stereo not drawn), the activation in [4] was 85.6% (active).

With `O=C(N/N=C\c1cc2c(cc1Cl)OCO2)c1ccc(Br)s1`, the activation in experiment [4] was 50.2% (active).

With `Cc1ccc(Oc2nc(-c3ccccn3)nc3ccccc23)cc1`, in experiment [4], the activation is 1.5% (inactive).

On to `COc1ccccc1N=Cc1c(O)c2ccccc2oc1=O`, for which the activation in experiment [4] is 124% (active). Moreover, the inhibition in [9] is 43.2% (inactive); in experiment [10], 53.7% (active); in [11], 49.6% (inactive); in experiment [12], 19.3% (inactive); in experiment [13], 27.7% (inactive).

Regarding `O=[N+]([O-])c1ccc(C=Nc2ccc(Cl)cc2Cl)s1`, in experiment [4], the activation was 74.2% (active). Besides, the inhibition in experiment [9] was 9.7% (inactive); in experiment [10], 19.4% (inactive); in [11], 18.5% (inactive); in [12] it was 7.4% (inactive); in [13] it was 8.1% (inactive).

With `O=C(CN1CCN(S(=O)(=O)c2cc(Cl)ccc2Cl)CC1)c1ccc(O)c(O)c1`, the activation in experiment [4] is 21.2% (inactive).

On to `CCOC(=O)/C=c1\s/c(=C\c2ccc(C#N)cc2)c(=O)n1CC(=O)Nc1cccc(C)c1C`, for which the activation in experiment [4] is 1.05% (inactive).

As for `Cc1cccc(CS(=O)(=O)c2ncc(Cl)c(C(=O)Nc3ccc(F)cc3)n2)c1`, in experiment [4], the activation is 88.1% (active). Moreover, the inhibition in experiment [14] is 103% (active); in experiment [15], 95.7% (active); in [6] it was 44% (active); in [16], 99.3% (active); in experiment [17], 86.8% (active); in experiment [18], 99.1%. The inhibition in experiment [19] worked out at 98.3%; in experiment [20], 100%; in experiment [21], 96.3%.

As for `COc1cc(/C=C2/C(=O)ON=C2C)ccc1OCc1ccccc1F`, the activation in [4] was 3.58% (inactive).

With `O=C(CSc1cccc2cccnc12)N/N=C/c1cccnc1`, the activation in experiment [4] is 265% (active).

In the case of `N#Cc1cccc(NC(=O)COC(=O)c2ccccc2C(=O)c2ccc(Cl)c([N+](=O)[O-])c2)c1`, the activation in [4] is 26.1% (inactive). In addition, the inhibition in [14] is 103% (active); in experiment [6], 108% (active); in experiment [16], 55.9% (active); in experiment [17] it was 108% (active); in experiment [7], 103%; in [8], 111%.

Turning to `CCOC(=O)c1sc(NC(=O)CCN2CCOCC2)c(C(=O)OCC)c1C`, in experiment [4], the activation was -1.25% (inactive).

For `CC(=O)/C(=N\Nc1ccc(Cl)cc1Cl)Sc1cccc2cccnc12`, the activation in experiment [4] was 184% (active).

Consider `CSc1nnc(NC(=O)c2nc(S(=O)(=O)Cc3ccc(C)cc3)ncc2Cl)s1`, for which the activation in experiment [4] was 87% (active). Further, the inhibition in [14] is 100% (active). In addition, the values for the activity in experiment [2] and in [3] were 74.5% and 82.2%, respectively.
